{
  "source": "PubChem BioAssay (NCI)",
  "assay": "NCI Yeast Anticancer Drug Screen. Data for the rad52 strain (AID 147);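 further: 0% = growth of vehicle-treated control cultures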",
  "conditions": "S. cerevisiae rad52 mutant growth inhibition, stronger effect = higher value",
  "description": "Growth inhibition of yeast strains with defined genetic alterations is measured as a screen for potential anti-cancer activity. Selected strains with alterations in DNA damage repair or cell cycle control were exposed to compounds and growth inhibition was measured relative to vehicle treated controls. The strain used in this assay is rad52",
  "note": "Compounds without any hit were thinned out: in the full panel of roughly 79,000, 15% have a hit. Values without a mark were called inactive. The source made the active and inactive calls. No stated cut-off is given here; in the data, active means growth inhibition above about 70%; inactive means the rest.",
  "data": [
    {"molecule": "C=CCNC1=C2C[C@@H](C)C[C@H](OC)[C@H](O)[C@@H](C)/C=C(\\C)[C@H](OC(N)=O)[C@@H](OC)/C=C\\C=C(/C)C(=O)NC(=CC1=O)C2=O", "values": [
      {"measurement": "growth inhibition", "setting": "at 1.2 µM", "value": -16, "unit": "%"},
      {"measurement": "growth inhibition", "setting": "at 3.7 µM", "value": -21, "unit": "%"},
      {"measurement": "growth inhibition", "setting": "at 11.0 µM", "value": 46, "unit": "%"},
      {"measurement": "growth inhibition", "setting": "at 33.0 µM", "value": "97% (active)"},
      {"measurement": "growth inhibition", "setting": "at 100.0 µM", "value": "97% (active)"}
    ]},
    {"molecule": "Cc1ccc(NC(Nc2ccc(C)cc2C)=C(C(Cl)=C(Cl)Cl)[N+](=O)[O-])c(C)c1", "values": [
      {"measurement": "growth inhibition", "setting": "at 1.2 µM", "value": 4, "unit": "%"},
      {"measurement": "growth inhibition", "setting": "at 3.7 µM", "value": 10, "unit": "%"},
      {"measurement": "growth inhibition", "setting": "at 11.0 µM", "value": "78% (active)"},
      {"measurement": "growth inhibition", "setting": "at 33.0 µM", "value": "99% (active)"},
      {"measurement": "growth inhibition", "setting": "at 100.0 µM", "value": "94% (active)"}
    ]},
    {"molecule": "Nc1ccc2cc(Br)ccc2c1Br", "values": [
      {"measurement": "growth inhibition", "setting": "at 1.2 µM", "value": -6, "unit": "%"},
      {"measurement": "growth inhibition", "setting": "at 3.7 µM", "value": 1, "unit": "%"},
      {"measurement": "growth inhibition", "setting": "at 11.0 µM", "value": 1, "unit": "%"},
      {"measurement": "growth inhibition", "setting": "at 33.0 µM", "value": 3, "unit": "%"},
      {"measurement": "growth inhibition", "setting": "at 100.0 µM", "value": 52, "unit": "%"}
    ]},
    {"molecule": "CC(=O)/C=C/c1cccc([N+](=O)[O-])c1", "values": [
      {"measurement": "growth inhibition", "setting": "at 1.2 µM", "value": 2, "unit": "%"},
      {"measurement": "growth inhibition", "setting": "at 3.7 µM", "value": 4, "unit": "%"},
      {"measurement": "growth inhibition", "setting": "at 11.0 µM", "value": 9, "unit": "%"},
      {"measurement": "growth inhibition", "setting": "at 33.0 µM", "value": 29, "unit": "%"},
      {"measurement": "growth inhibition", "setting": "at 100.0 µM", "value": "86% (active)"}
    ]},
    {"molecule": "CC1(C)CC(=O)C(/C=N/c2nc(-c3ccc(Br)cc3)cs2)=C(O)C1", "values": [
      {"measurement": "growth inhibition", "setting": "at 1.2 µM", "value": 11, "unit": "%"},
      {"measurement": "growth inhibition", "setting": "at 3.7 µM", "value": 20, "unit": "%"},
      {"measurement": "growth inhibition", "setting": "at 11.0 µM", "value": 53, "unit": "%"},
      {"measurement": "growth inhibition", "setting": "at 33.0 µM", "value": "95% (active)"},
      {"measurement": "growth inhibition", "setting": "at 100.0 µM", "value": "97% (active)"}
    ]},
    {"molecule": "COc1cc([C@@H]2c3cc4c(cc3[C@@H](NC(=O)NO)[C@H]3COC(=O)[C@H]23)OCO4)cc(OC)c1O", "values": [
      {"measurement": "growth inhibition", "setting": "at 1.2 µM", "value": -2, "unit": "%"},
      {"measurement": "growth inhibition", "setting": "at 3.7 µM", "value": 2, "unit": "%"},
      {"measurement": "growth inhibition", "setting": "at 11.0 µM", "value": 10, "unit": "%"},
      {"measurement": "growth inhibition", "setting": "at 33.0 µM", "value": 48, "unit": "%"},
      {"measurement": "growth inhibition", "setting": "at 100.0 µM", "value": "88% (active)"}
    ]},
    {"molecule": "CCCCS(=O)(=O)Nc1ccc(Nc2c3ccccc3nc3ccccc23)c(OC)c1", "values": [
      {"measurement": "growth inhibition", "setting": "at 1.2 µM", "value": 54, "unit": "%"},
      {"measurement": "growth inhibition", "setting": "at 3.7 µM", "value": "80% (active)"},
      {"measurement": "growth inhibition", "setting": "at 11.0 µM", "value": "90% (active)"},
      {"measurement": "growth inhibition", "setting": "at 33.0 µM", "value": "93% (active)"},
      {"measurement": "growth inhibition", "setting": "at 100.0 µM", "value": "96% (active)"}
    ]},
    {"molecule": "O=C(NC(N1CCN(c2cc3c(cc2F)c(=O)c(C(=O)O)cn3C2CC2)CC1)(C(F)(F)F)C(F)(F)F)c1ccccc1", "values": [
      {"measurement": "growth inhibition", "setting": "at 1.2 µM", "value": -2, "unit": "%"},
      {"measurement": "growth inhibition", "setting": "at 3.7 µM", "value": 1, "unit": "%"},
      {"measurement": "growth inhibition", "setting": "at 11.0 µM", "value": 17, "unit": "%"},
      {"measurement": "growth inhibition", "setting": "at 33.0 µM", "value": "90% (active)"},
      {"measurement": "growth inhibition", "setting": "at 100.0 µM", "value": "90% (active)"}
    ]}
  ]
}
